# Columns and labels:
# Assay in all cases: PBM; 200 nM protein, PBS
# Conditions in all cases: dsDNA, one strand shown
# ALX3 = ALX3 (Homo sapiens, UniProt O95076 139-225)
# PAX4 = molecular target: T1, PAX4 (Homo sapiens, UniProt O43316 9-242, F177Y)
# T1 sequence: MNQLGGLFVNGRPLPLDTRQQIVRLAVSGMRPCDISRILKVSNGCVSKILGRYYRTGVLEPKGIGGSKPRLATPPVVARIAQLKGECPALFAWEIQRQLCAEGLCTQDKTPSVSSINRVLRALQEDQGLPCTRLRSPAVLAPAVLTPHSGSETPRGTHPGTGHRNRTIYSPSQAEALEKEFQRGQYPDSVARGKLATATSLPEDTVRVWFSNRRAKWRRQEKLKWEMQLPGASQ
# NKX2-4 = molecular target: T2, NKX2-4 (Homo sapiens, UniProt Q9H2Z4 175-261, R246Q)
# T2 sequence: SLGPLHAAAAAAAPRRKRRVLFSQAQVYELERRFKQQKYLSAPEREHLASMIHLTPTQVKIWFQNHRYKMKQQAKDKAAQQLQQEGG
# PROP1 [1] = molecular target: PROP1 (Homo sapiens, UniProt O75360 56-141)
# Sequence of PROP1 (Homo sapiens, UniProt O75360 56-141) (O75360 56-141): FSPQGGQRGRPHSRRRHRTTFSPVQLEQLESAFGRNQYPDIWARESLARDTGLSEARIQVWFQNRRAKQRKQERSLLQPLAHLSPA
# PROP1 [2] = molecular target: PROP1 (Homo sapiens, UniProt O75360 56-141, R99H)
# Sequence of PROP1 (Homo sapiens, UniProt O75360 56-141, R99H) (O75360 56-141 R99H): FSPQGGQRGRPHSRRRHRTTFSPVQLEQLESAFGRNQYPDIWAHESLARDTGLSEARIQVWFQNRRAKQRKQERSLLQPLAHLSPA
# PROP1 [3] = molecular target: PROP1 (Homo sapiens, UniProt O75360 56-141, F88S)
# Sequence of PROP1 (Homo sapiens, UniProt O75360 56-141, F88S) (O75360 56-141 F88S): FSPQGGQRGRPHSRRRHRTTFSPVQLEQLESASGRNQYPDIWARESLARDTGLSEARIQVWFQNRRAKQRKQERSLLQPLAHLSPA
# VAX1 [4] = molecular target: VAX1 (Homo sapiens, UniProt Q5SQQ9 86-172)
# Sequence of VAX1 (Homo sapiens, UniProt Q5SQQ9 86-172) (Q5SQQ9 86-172): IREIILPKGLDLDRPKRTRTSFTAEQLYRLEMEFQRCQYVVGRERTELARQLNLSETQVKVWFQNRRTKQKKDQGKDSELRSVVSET
# VAX1 [5] = molecular target: VAX1 (Homo sapiens, UniProt Q5SQQ9 86-172, T142I)
# Sequence of VAX1 (Homo sapiens, UniProt Q5SQQ9 86-172, T142I) (Q5SQQ9 86-172 T142I): as the sequence (Q5SQQ9 86-172) above, with T57I counted along it
# VAX1 [6] = molecular target: VAX1 (Homo sapiens, UniProt Q5SQQ9 86-172, K157R)
# Sequence of VAX1 (Homo sapiens, UniProt Q5SQQ9 86-172, K157R) (Q5SQQ9 86-172 K157R): as the sequence (Q5SQQ9 86-172) above, with K72R counted along it
# Sequence of ALX3 (O95076 139-225): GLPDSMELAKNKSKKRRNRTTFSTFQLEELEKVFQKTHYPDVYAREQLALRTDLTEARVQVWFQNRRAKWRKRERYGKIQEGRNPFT
sequence,measurement,setting,value
TAATACTA,binding signal,ALX3,"10.2 upbm affinity estimate (log intensity, higher = more binding, comparable within an allelic series)"
ATTATGTG,binding signal,PAX4,"10.9 upbm affinity estimate (log intensity, higher = more binding, comparable within an allelic series)"
ATCAAGTA,binding signal,NKX2-4,"12.9 upbm affinity estimate (log intensity, higher = more binding, comparable within an allelic series)"
TGAGATAA,binding signal,ALX3,"9.8 upbm affinity estimate (log intensity, higher = more binding, comparable within an allelic series)"
GATATGGA,binding signal,ALX3,"9.24 upbm affinity estimate (log intensity, higher = more binding, comparable within an allelic series)"
TAAAAGTA,binding signal,ALX3,"9.06 upbm affinity estimate (log intensity, higher = more binding, comparable within an allelic series)"
ATAACATA,binding signal,ALX3,"9.54 upbm affinity estimate (log intensity, higher = more binding, comparable within an allelic series)"
TCCTTAGA,binding signal,ALX3,"8.33 upbm affinity estimate (log intensity, higher = more binding, comparable within an allelic series)"
AAATACAT,binding signal,PROP1 [1],"8.5 upbm affinity estimate (log intensity, higher = more binding, comparable within an allelic series)"
same,binding signal,PROP1 [2],"7.91 upbm affinity estimate (log intensity, higher = more binding, comparable within an allelic series)"
AGGCTCCG,binding signal,PROP1 [1],"6.78 upbm affinity estimate (log intensity, higher = more binding, comparable within an allelic series)"
same,binding signal,PROP1 [2],"6.73 upbm affinity estimate (log intensity, higher = more binding, comparable within an allelic series)"
same,binding signal,PROP1 [3],"6.8 upbm affinity estimate (log intensity, higher = more binding, comparable within an allelic series)"
AATTCCGA,binding signal,PROP1 [1],"8.08 upbm affinity estimate (log intensity, higher = more binding, comparable within an allelic series)"
same,binding signal,PROP1 [2],"7.85 upbm affinity estimate (log intensity, higher = more binding, comparable within an allelic series)"
AACAATCC,binding signal,PROP1 [1],"7.92 upbm affinity estimate (log intensity, higher = more binding, comparable within an allelic series)"
AACAAGTG,binding signal,NKX2-4,"12.9 upbm affinity estimate (log intensity, higher = more binding, comparable within an allelic series)"
AAAATGGG,binding signal,PROP1 [1],"7.94 upbm affinity estimate (log intensity, higher = more binding, comparable within an allelic series)"
CCCGACAC,binding signal,PROP1 [1],"6.59 upbm affinity estimate (log intensity, higher = more binding, comparable within an allelic series)"
same,binding signal,PROP1 [2],"6.79 upbm affinity estimate (log intensity, higher = more binding, comparable within an allelic series)"
same,binding signal,VAX1 [4],"6.71 upbm affinity estimate (log intensity, higher = more binding, comparable within an allelic series)"
same,binding signal,PROP1 [3],"6.7 upbm affinity estimate (log intensity, higher = more binding, comparable within an allelic series)"
same,binding signal,VAX1 [5],"6.92 upbm affinity estimate (log intensity, higher = more binding, comparable within an allelic series)"
same,binding signal,VAX1 [6],"6.92 upbm affinity estimate (log intensity, higher = more binding, comparable within an allelic series)"
GCATTACA,binding signal,PROP1 [1],"8.11 upbm affinity estimate (log intensity, higher = more binding, comparable within an allelic series)"
same,binding signal,PROP1 [2],"7.66 upbm affinity estimate (log intensity, higher = more binding, comparable within an allelic series)"
ACACTCGA,binding signal,NKX2-4,"12.9 upbm affinity estimate (log intensity, higher = more binding, comparable within an allelic series)"
ATTGTCTC,binding signal,PROP1 [1],"7.7 upbm affinity estimate (log intensity, higher = more binding, comparable within an allelic series)"
GTAATAAC,binding signal,ALX3,"10.7 upbm affinity estimate (log intensity, higher = more binding, comparable within an allelic series)"
TGTAGTAA,binding signal,PROP1 [1],"8.45 upbm affinity estimate (log intensity, higher = more binding, comparable within an allelic series)"
same,binding signal,PROP1 [2],"8 upbm affinity estimate (log intensity, higher = more binding, comparable within an allelic series)"
ATTGTGAG,binding signal,PROP1 [1],"8.01 upbm affinity estimate (log intensity, higher = more binding, comparable within an allelic series)"
ATTTCCTA,binding signal,PROP1 [1],"7.97 upbm affinity estimate (log intensity, higher = more binding, comparable within an allelic series)"
AATACTAC,binding signal,PROP1 [1],"7.84 upbm affinity estimate (log intensity, higher = more binding, comparable within an allelic series)"
ATAATTCG,binding signal,PAX4,"11 upbm affinity estimate (log intensity, higher = more binding, comparable within an allelic series)"
CTTATAAC,binding signal,ALX3,"9.51 upbm affinity estimate (log intensity, higher = more binding, comparable within an allelic series)"
ATAGAAAA,binding signal,ALX3,"8.94 upbm affinity estimate (log intensity, higher = more binding, comparable within an allelic series)"
GACAGGGC,binding signal,PROP1 [1],"6.65 upbm affinity estimate (log intensity, higher = more binding, comparable within an allelic series)"
same,binding signal,PROP1 [2],"6.63 upbm affinity estimate (log intensity, higher = more binding, comparable within an allelic series)"
same,binding signal,PROP1 [3],"6.47 upbm affinity estimate (log intensity, higher = more binding, comparable within an allelic series)"
GTCTCGAA,binding signal,PROP1 [1],"6.78 upbm affinity estimate (log intensity, higher = more binding, comparable within an allelic series)"
same,binding signal,PROP1 [2],"6.8 upbm affinity estimate (log intensity, higher = more binding, comparable within an allelic series)"
same,binding signal,PROP1 [3],"7.1 upbm affinity estimate (log intensity, higher = more binding, comparable within an allelic series)"
GGAGCAGA,binding signal,PROP1 [1],"6.75 upbm affinity estimate (log intensity, higher = more binding, comparable within an allelic series)"
same,binding signal,PROP1 [2],"6.89 upbm affinity estimate (log intensity, higher = more binding, comparable within an allelic series)"
same,binding signal,PROP1 [3],"6.82 upbm affinity estimate (log intensity, higher = more binding, comparable within an allelic series)"
CCCGGGAA,binding signal,PROP1 [1],"6.78 upbm affinity estimate (log intensity, higher = more binding, comparable within an allelic series)"
same,binding signal,PROP1 [2],"6.79 upbm affinity estimate (log intensity, higher = more binding, comparable within an allelic series)"
same,binding signal,PROP1 [3],"6.66 upbm affinity estimate (log intensity, higher = more binding, comparable within an allelic series)"
CCCGCGCA,binding signal,PROP1 [1],"6.78 upbm affinity estimate (log intensity, higher = more binding, comparable within an allelic series)"
same,binding signal,PROP1 [2],"6.9 upbm affinity estimate (log intensity, higher = more binding, comparable within an allelic series)"
same,binding signal,PROP1 [3],"6.76 upbm affinity estimate (log intensity, higher = more binding, comparable within an allelic series)"
AATATGAA,binding signal,PROP1 [1],"8.47 upbm affinity estimate (log intensity, higher = more binding, comparable within an allelic series)"
same,binding signal,PROP1 [2],"8.01 upbm affinity estimate (log intensity, higher = more binding, comparable within an allelic series)"
same,binding signal,PROP1 [3],"7.42 upbm affinity estimate (log intensity, higher = more binding, comparable within an allelic series)"
GCATCTCC,binding signal,PROP1 [1],"6.85 upbm affinity estimate (log intensity, higher = more binding, comparable within an allelic series)"
same,binding signal,PROP1 [2],"6.93 upbm affinity estimate (log intensity, higher = more binding, comparable within an allelic series)"
same,binding signal,PROP1 [3],"6.57 upbm affinity estimate (log intensity, higher = more binding, comparable within an allelic series)"
AGGACACC,binding signal,PROP1 [1],"6.84 upbm affinity estimate (log intensity, higher = more binding, comparable within an allelic series)"
same,binding signal,PROP1 [2],"6.77 upbm affinity estimate (log intensity, higher = more binding, comparable within an allelic series)"
same,binding signal,PROP1 [3],"6.75 upbm affinity estimate (log intensity, higher = more binding, comparable within an allelic series)"
GCCTGCGA,binding signal,PROP1 [1],"6.74 upbm affinity estimate (log intensity, higher = more binding, comparable within an allelic series)"
same,binding signal,PROP1 [2],"6.64 upbm affinity estimate (log intensity, higher = more binding, comparable within an allelic series)"
same,binding signal,PROP1 [3],"6.59 upbm affinity estimate (log intensity, higher = more binding, comparable within an allelic series)"
AAGGGAGT,binding signal,PROP1 [1],"6.58 upbm affinity estimate (log intensity, higher = more binding, comparable within an allelic series)"
same,binding signal,PROP1 [2],"6.7 upbm affinity estimate (log intensity, higher = more binding, comparable within an allelic series)"
same,binding signal,PROP1 [3],"6.82 upbm affinity estimate (log intensity, higher = more binding, comparable within an allelic series)"
